Screening results (PubChem)
Only some compounds are listed: those with a hit (about 14% of all), similar ones and a draw of the others.
HCMV antiviral: blocks human cytomegalovirus replication | activity change, negative = inhibition, % at 57.5 µM | 4.5% of 410,000 active | HFF cells, HCMV-luciferase reporter, 72 h; active compounds read low; in the data active = activity change below about -60%; inconclusive = no clear call, values can overlap the other calls; inactive = above about -39%
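Screen run at 2 compound doses on HFFs infected with reporter HCMV, MOI 1 PFU/cell. Luciferase activity from cell lysates at 72 h post infection gave inhibition relative to buffer-only and Salinomycin wells.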
FBPA Giardia inh: blocks Giardia fructose-bisphosphate aldolase activity | A8B2U2 | purified Giardia FBPA | Potency, µM (top dose mostly 59.6 µM), inactives show at the top dose activity, negative = inhibition, usual class: inhibitors | 0.71% of 290,000 active; also: potency is read from the fitted curve at half-maximal effect; nearly all actives have a fitted effect of over 55% in size
Target sequence (A8B2U2 whole entry, looked up): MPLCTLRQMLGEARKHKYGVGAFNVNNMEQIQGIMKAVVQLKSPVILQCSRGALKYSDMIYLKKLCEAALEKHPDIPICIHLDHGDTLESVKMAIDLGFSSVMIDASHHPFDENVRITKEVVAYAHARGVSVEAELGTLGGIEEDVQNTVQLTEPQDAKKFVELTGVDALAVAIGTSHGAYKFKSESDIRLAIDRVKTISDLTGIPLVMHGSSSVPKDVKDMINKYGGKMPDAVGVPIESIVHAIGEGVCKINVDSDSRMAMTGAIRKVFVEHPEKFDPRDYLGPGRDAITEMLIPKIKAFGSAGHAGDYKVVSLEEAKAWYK
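40 nM FBPA preincubated 10 min at RT with compound (up to 57.5 uM final), then substrate plus GAPDH/TPI/NAD/arsenate coupling and diaphorase/resazurin added. Fluorescence read after 20 min at RT, 525/598 nm.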
Pf growth 48h: P. falciparum growth inhibition at 48 hours (one generation); P. falciparum luciferase growth in erythrocytes, 48 h; Potency, µM (series often up to 28.7 µM), for inactives: at the top dose activity change, negative = inhibition, usual class: inhibitors; 5.9% of 310,000 active; also: potency is read from the fitted curve at half-maximal effect
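Luciferase-expressing parasites in RBCs, 2% Hct / 0.1% parasitemia final; RPMI 1640 + 0.5% Albumax; 37 C, 5% CO2, one generation; luminescence read-out, lower signal = inhibition.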
Sm TGR block: blocks Schistosoma mansoni thioredoxin glutathione reductase | Q962Y6 | purified TGR, DTNB reduction, TNB absorbance 405 nm | Potency, µM (doses to about 114 µM), for inactives: top-dose activity change, negative = inhibition, actives largely listed as inhibitors | 3% of 360,000 active; also: potency is read from the fitted curve at half-maximal effect; nearly all actives have a fitted effect of over 60% in size
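Kinetic colorimetric format: TGR-catalysed, NADPH-driven DTNB reduction monitored via TNB absorbance. Enzyme dispensed at 20 nM; compound exposure 15 min at room temperature before reaction start.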
Pf growth 96h: inhibits malaria parasite growth, 96 h. P. falciparum luciferase reporter growth, 96 h. Potency, µM (doses to about 28.7 µM), inactives show top-dose activity change, negative = inhibition, most hits filed as inhibitors. 6.9% of 320,000 active; also: potency is read from the fitted curve at half-maximal effect
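Luminescence readout: decreased luciferase signal marks inhibited growth of reporter-expressing P. falciparum in infected red cells (2% hematocrit, 0.05% parasitemia final), exposed to compound two generations (96 h, 37 C, 5% CO2).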
The depositor's hits bear a star; ? = inconclusive; nt = no result given; [ ] = remark or other dose. Unless noted, calls follow the shape of the dose curve; as a rule, active = well fitted curve in the direction sought with a large enough effect; inconclusive = small, poorly fitted or top-dose-only effect, or another doubt; inactive = no such curve, though single readings can be large; an effect the other way counts as inactive or inconclusive. % is scaled to controls: 0 for no effect and ±100 for the full control effect.

SMILES	HCMV antiviral	FBPA Giardia inh	Pf growth 48h	Sm TGR block	Pf growth 96h
COCCn1c(=NC(=O)c2ccc(S(=O)(=O)N3CCc4ccccc4C3)cc2)sc2cc(OC)ccc21	-29	4%	?	4%	5.2µM*
O=C(CCn1ccc2ccccc21)Nc1ccc(N2CCOCC2)cc1	7	-7%	13µM*	-12%	?
O=C(CNc1cccc(S(=O)(=O)N2CCOCC2)c1)Nc1cccc(Br)c1	-29	nt	6.6µM*	8%	9.3µM*
NC(N)=NS(=O)(=O)c1ccc(NC(=S)NC(=O)Cc2ccc(Cl)cc2)cc1	116	-25%	11%	?	-10%
COc1ccccc1Cc1c(-c2ccc(OC)c(OC)c2)nc2ccc(Cl)cn12	-9	nt	nt	nt	nt
COc1ccc2[nH]c3c(NCc4ccco4)ncnc3c2c1	nt	-1%	?	4%	0%
O=C(O)c1cccc2[nH]c(C(F)(F)F)nc12	1	-25%	48%	8%	7%
COc1cccc(NC(=O)c2ccc3c(c2)OCCO3)c1	32	-1%	167%	9%	?
Cc1ccc(NC(=O)Cn2c(O)c(N=NC(=O)c3ccncc3)c3ccccc32)cc1	nt	-6%	29%	8%	5%
CC1Sc2ccc(S(=O)(=O)N3CCC(C(=O)NCCc4ccccc4)CC3)cc2NC1=O (centres undefined)	53	nt	12µM*	5%	?
O=C(C1CCN(S(=O)(=O)c2cccnc2)CC1)N1CCN(c2ccc(Cl)cc2)CC1	-90*	5%	?	6%	?
COCCN(C(=O)COC(=O)C1CCCCC1)c1c(N)n(Cc2ccccc2)c(=O)[nH]c1=O	-10	nt	nt	nt	nt
CCN(CC)CCCOc1ccc(Cl)c(Cl)c1	8	-19%	-7%	7%	?
O=C(CSc1nnc(NC(=O)C2CCC2)s1)Nc1ccc(N2CCOCC2)cc1	-108*	-2%	3%	-5%	-23%
CC(C)Oc1ccc(F)cc1-c1cc(C(=O)N2CCc3ccccc3C2)[nH]n1	16	nt	nt	nt	nt
O=C(CCn1cnc2onc(-c3ccc(F)cc3)c2c1=O)Nc1ccc(F)c(Cl)c1	-67*	nt	nt	6%	nt
COc1ccc(NC(=O)CSc2nnc(Cn3nnc4ccccc43)n2C)cc1	14	7%	8%	-4%	nt
CNC(=O)CSc1nnc(-c2ccco2)n1-c1cccc(C)c1	42	1%	-21%	7%	-13%
O=C(NCCc1ccc(Cl)cc1)c1ccc2[nH]c(=O)c(=O)[nH]c2c1	0	4%	14%	-14%	26%
CCS(=O)(=O)Nc1cccc(C2=NN(C(=O)c3ccco3)C(c3ccco3)C2)c1 (centres undefined)	2	-14%	?	50µM*	9%
CCOc1ccc(C2=Nn3c(nnc3-c3ccc(OC)cc3)SC2)cc1	22	4%	15µM*	-7%	?
O=C(NCc1cc2ccccc2[nH]1)C1CCC(=O)N(CCCN2CCCC2=O)C1 (centres undefined)	0	1%	2%	-34%	10µM*
CC[C@H](C)[C@H](NC(=O)[C@@H](NC(=O)[C@@H](CC(=O)NO)Cc1ccccc1)[C@@H](C)CC)C(=O)O	nt	3%	nt	nt	nt
CCc1ccc(NC(=O)CC2C(=O)N(c3ccc(C)cc3)C(=O)N2CCc2ccncc2)cc1 (centres undefined)	-5	-4%	15µM*	9%	-4%
Cc1ccc(C(O)CN2C3=NCCCN3c3ccccc32)cc1 (centres undefined)	-24	-4%	?	-2%	4.1µM*
SMILES	HCMV antiviral	FBPA Giardia inh	Pf growth 48h	Sm TGR block	Pf growth 96h
COc1ccc(C2=CC(c3ccccc3Cl)n3nc(-c4ccc(C)cc4)nc3N2)cc1 (centres undefined)	-14	nt	nt	-6%	nt
CC(=O)N1CCc2c(sc3c2c(=O)n(CCc2ccccc2)c(=O)n3Cc2ccc(F)cc2)C1	-61*	nt	nt	5%	nt
CCOCCc1nn2c(=O)cc(COC(=O)c3ccc(NC(=O)C(C)(C)C)cc3)nc2s1	2	nt	nt	-1%	nt
CC1CC(Nc2ccccc2)c2ccccc2N1C(=O)c1ccccc1F (centres undefined)	-67*	-1%	23%	3%	-2%
O=S(=O)(c1ccc(Cl)c(NC(=S)Nc2ccccc2N2CCOCC2)c1)N1CCOCC1	-16	-22%	8%	35µM*	-27%
Cc1ccc(N2C(=O)c3ccccc3C2Nc2ccccc2F)nc1 (centres undefined)	52	-15%	nt	36%	?
O=C1c2cccc3cccc(c23)C(=O)N1CCN1CCN(C(=S)Nc2ccc(Cl)cc2)CC1	4	8%	28%	1%	238%
CCN(C[C@H]1N[C@@](CC)(C(=O)OC)[C@H]2C(=O)N(C)C(=O)[C@@H]12)C(=O)c1ccccc1	9	nt	nt	nt	nt
CCN(CC)c1ccc(S(=O)(=O)N2CCOCC2)cc1NC(=O)CN1C(=O)NC2(CCCC2)C1=O	-37	-1%	?	0%	?
O=C(CCOc1ccccc1)Nc1ccnn1C1CCN(C(=O)CCC(F)(F)F)CC1	0	nt	?	-9%	12µM*
NC(=O)c1ccccc1NC(=O)C1CCCO1 (centres undefined)	46	2%	1%	-2%	10µM*
Cc1[nH]n(-c2ccccc2)c(=O)c1C(c1ccccc1[N+](=O)[O-])C(C#N)C#N (centres undefined)	38	-21%	-28%	8.9µM*	-16%
O=C(Nc1cccc([N+](=O)[O-])c1)c1ccc2snnc2c1	?	0%	-6%	-4%	-2%
CCOC(=O)c1cnn(-c2cc(C)cc(C)c2)c1N	17	0%	10%	2%	23%
Cn1c(-c2ccccc2)cc2c3no[n+]([O-])c3ccc21	-102*	1%	42%	9%	53%
O=C1CCN(S(=O)(=O)c2ccc(Cl)cc2)C(c2ccccc2)C1 (centres undefined)	-16	nt	nt	nt	nt
CCOc1ccc(-c2nnc(SCC(=O)Nc3ccc4c(c3)c3ccccc3n4CC)n2N)cc1	-61*	-8%	-44%	6%	?
COCCCNC(=O)C1CCN(S(=O)(=O)c2c(C)noc2/C=C\c2ccc(OC)cc2)CC1	32	-1%	?	0%	-10%
COc1ccc(Cl)cc1NC(=O)CCN1CCN(C)CC1	45	-10%	nt	0%	?
Cc1nc(-c2ccc(C(=O)Nc3ccccc3F)cc2)cs1	-70*	0%	130%	0%	32%
CN(C)S(=O)(=O)N1CCCC(C(=O)c2ccc(-c3ccccc3)cc2)C1 (centres undefined)	-18	-2%	-27%	0%	?
COc1ccc(-n2c(C)nc3sc4c(c3c2=O)CCC4)cc1	-2	2%	14%	0%	4.7µM*
